# Rows were chosen to be rich in hits. Some 10% of all compounds tested hit in one or more screens of this group.
# HPGD inh – qHTS Assay for Inhibitors of HPGD (15-Hydroxyprostaglandin Dehydrogenase) | purified HPGD, NADH fluorescence kinetic, PGE2 substrate | Potency, µM, inactives show at the highest dose activity change, negative = inhibition, usual class: inhibitors | 150,000 compounds, 4.3% hits; note: potency is the fitted concentration of half-maximal effect
#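 NADH formation kinetics: reaction with 30 uM PGE2 and 1 mM NAD+ (final), 20 nM enzyme, Tris-HCl pH 8 with Tween 20, after 15 min compound preincubation at room temperature. Fluorescence change, last versus first of five reads.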
# PNC inhibitor – High Content Assay for Compounds that inhibit the Assembly of the Perinucleolar Compartment. PC3M PTB-GFP, PNC prevalence imaging, 16 h; active compounds read low. activity change (PNC), negative = inhibition, % at 10 µM. 140,000 compounds, 3.1% hits. AID 2417, 2010;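 active = readout at or below -70, meaning at least 70% loss of cells showing the perinucleolar compartment, a nuclear body marking cancer cells; inconclusive = readout between -30 and a set limit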;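 note: plate controls were DMSO wells for no effect and camptothecin positive control wells for full effect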
#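 PC3M cells stably expressing PTB-GFP, 750–1000 cells/well, treated 16 h at 37 °C with compound (23 nl of library stock), in duplicate. After paraformaldehyde fixation and Hoechst stain, imaged at 20x; PNC prevalence scored by image analysis.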
# KinaseGlo FLuc – Counterscreen for Luciferase (Kinase-Glo TM) Inhibition; Luciferin 4-monooxygenase (Photuris pensylvanica), Q27757; AID 1379, 2008; Kinase-Glo luciferase, ATP luminescence, 8 min; 200,000 compounds, 0.28% hits; Potency, µM (titrated, usually from 38.3 µM), for the others: at the highest dose activity change, negative = inhibition, most hits filed as inhibitors; active = well fitted inhibition curve with a large enough effect; inconclusive = small, poorly fitted or top-dose-only effect; note: potency is the fitted concentration of half-maximal effect; nearly all actives have a fitted effect of over 60% in size
#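 Compounds were added to a substrate mix at pH 7.2 (50 mM imidazole, 10 uM ATP, within the enzyme's linear range), followed by Kinase-Glo detection reagent; luminescence was measured after 8 minutes at ambient temperature.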
# ALDH1A1 block – qHTS Assay for Inhibitors of Aldehyde Dehydrogenase 1 (ALDH1A1). Purified ALDH1A1, NADH fluorescence, propionaldehyde substrate. Potency, µM (series often up to 75.3 µM), without a hit: at the highest dose activity, negative = inhibition, actives largely listed as inhibitors. 220,000 compounds, 7.3% hits. AID 1030, 2008;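 note: potency is the fitted concentration of half-maximal effect; plate controls were no enzyme wells and a reference inhibitor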
# Target sequence (P00352 whole entry, looked up): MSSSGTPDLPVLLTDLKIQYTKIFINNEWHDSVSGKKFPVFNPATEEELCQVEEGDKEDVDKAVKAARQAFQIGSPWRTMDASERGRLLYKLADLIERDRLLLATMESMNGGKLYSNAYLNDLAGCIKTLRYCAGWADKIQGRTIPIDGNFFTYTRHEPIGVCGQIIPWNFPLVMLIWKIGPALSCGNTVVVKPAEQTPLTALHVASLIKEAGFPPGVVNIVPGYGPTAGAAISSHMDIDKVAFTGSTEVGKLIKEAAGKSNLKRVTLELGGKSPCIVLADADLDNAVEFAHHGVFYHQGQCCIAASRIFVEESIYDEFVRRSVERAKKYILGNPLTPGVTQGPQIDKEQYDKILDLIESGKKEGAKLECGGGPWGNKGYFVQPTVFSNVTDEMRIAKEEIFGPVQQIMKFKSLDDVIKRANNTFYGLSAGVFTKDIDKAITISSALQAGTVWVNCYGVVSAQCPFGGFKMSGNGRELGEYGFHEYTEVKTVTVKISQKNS
# Lamin A splicing – qHTS Assay for Modulators of Lamin A Splicing | HeLa LMNA splicing GFP/RFP minigene ratio, 48 h | Potency, µM (top dose mostly 46.1 µM), without a hit: top-dose ratio change, negative = inhibition, actives largely listed as inhibitors | 200,000 compounds, 0.01% hits | AID 1487, 2009; active = well fitted inhibition curve with a large enough effect in the signal ratio, with a control signal flat, not every such curve was filed as active; inconclusive = small, poorly fitted or top-dose-only effect, or effect the other way, or a change in a side signal; the % refers to the signal ratio; note: potency is the fitted concentration of half-maximal effect
#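 S3 HeLa cells stably expressing lamin A-EGFP splicing minigene plus DsRed2, 600 cells/well, 48 h compound exposure at 37C. Laser-scanning cytometry; analysed as GFP (500-530 nm)/RFP (575-640 nm) total intensity ratio; 0.5% DMSO vehicle.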
# IMPase cell inh – qHTS Assay for Identifying the Cell-Membrane Permeable IMPase Inhibitors; Inositol monophosphatase 1 (Rattus norvegicus), P97697; CHO-M1 cells, IP1 accumulation, HTRF TR-FRET ratio; inhibition (IP1 accumulation), % at 46.1 µM; 120,000 tested, under 10 active; AID 901, 2007; active = well fitted curve in the direction sought with a large enough effect in the signal ratio, not every such curve was filed as active; inconclusive = small, poorly fitted or top-dose-only effect, or a change in a side signal; inactive = no such curve, though single readings can be large or run the other way; the % refers to the signal ratio;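 note: cells stimulated with carbachol in lithium chloride buffer; plate controls were DMSO basal wells for no effect and reference inhibitor wells for full effect; higher means more IMPase inhibition seen as more IP1 and lower FRET ratio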
# Target sequence (P97697 whole entry, looked up): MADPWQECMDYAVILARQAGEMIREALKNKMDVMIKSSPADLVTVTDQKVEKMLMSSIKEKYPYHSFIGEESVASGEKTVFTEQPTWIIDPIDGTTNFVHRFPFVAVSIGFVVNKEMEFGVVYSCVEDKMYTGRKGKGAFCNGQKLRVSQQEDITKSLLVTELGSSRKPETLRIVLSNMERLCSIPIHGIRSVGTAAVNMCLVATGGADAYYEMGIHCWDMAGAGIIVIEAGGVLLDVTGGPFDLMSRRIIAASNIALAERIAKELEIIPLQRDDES
#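 The IP-One HTRF competitive assay in carbachol-stimulated CHO-M1 cells quantifies cellular IP1. Compounds spanned up to 46 uM final, and activity is expressed as AC50 from concentration-response fits of the ratio and donor data.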
# Numbers without * were called inactive; ? = inconclusive; . = no result shown; [ ] = another dose, or the depositor's remark. Unless noted, calls come from the whole dose curve; as a rule, active = well fitted inhibition curve with a large enough effect (not every such curve was filed as active); inconclusive = small, poorly fitted or top-dose-only effect, or another doubt; inactive = no such curve, though single readings can be large or run the other way. Unless noted, % is set by controls: 0 for no effect and ±100 for the full control effect.
SMILES,HPGD inh,PNC inhibitor,KinaseGlo FLuc,ALDH1A1 block,Lamin A splicing,IMPase cell inh
CC(C)(C)CC(=O)NCc1ccc(F)cc1,22µM*,-17,2%,14%,-4%,7
O=C(CSc1nc2scc(-c3ccccc3)c2c(=O)[nH]1)N1CCCCC1,.,.,-1%,1.8µM*,.,.
CC(C)Cn1nnnc1S(=O)(=O)CCc1ccccc1,-4%,.,4%,-13%,.,.
COc1ccccc1NC(=S)NC(=O)c1c(-c2ccccc2Cl)noc1C,.,.,-1%,0.89µM*,.,.
Cc1ccnc(SCc2cc(=O)c(OC(=O)c3cc([N+](=O)[O-])ccc3Cl)co2)n1,?,-14,-3%,-14%,-13%,.
Cc1cccc(-c2nsc(SCC(=O)NCc3ccco3)n2)c1,?,0,-6%,?,?,-6
CCOc1ccc(S(=O)(=O)n2nc(C)c(S(=O)(=O)N3CCCCCC3)c2C)cc1,.,.,.,.,-12%[46 µM],.
COc1ccc(Cl)cc1NC(=O)c1c(NCc2cccnc2)sc2c1CCC(C)C2 (stereo not given),.,.,.,.,-21%[46 µM],.
CCN(CC)c1ccc(/C=C/C(=O)c2cccnc2)cc1,.,.,-4%,-2%,-16%[9.22 µM],.
CCOC(=O)N1CCN(c2c(-c3ccc(C)cc3)c(=O)c2=O)CC1,-10%,-100*,1%,4%,3%,-9
CCOc1cc2[nH]c(=O)n(CCCCC(=O)N3CCCCCC3)c(=O)c2cc1OCC,?,-100*,3%,?,-8%,-4
CCn1ccc2cc(S(=O)(=O)N3CCC(C(=O)NCc4ccc(OC)cc4)CC3)ccc21,.,.,.,.,-13%[46 µM],.
CC1(C)OC(C(O)(c2cc(C(F)(F)F)cc(C(F)(F)F)c2)c2cc(C(F)(F)F)cc(C(F)(F)F)c2)C(C(O)(c2cc(C(F)(F)F)cc(C(F)(F)F)c2)c2cc(C(F)(F)F)cc(C(F)(F)F)c2)O1 (stereo not given),.,.,.,17%[13.5 µM],.,.
Cc1ccc(C)c(S(=O)(=O)Nc2ccc3scnc3c2)c1,-17%,-6,0%,1.8µM*,-22%,-6
Cc1cccc2cc(CN(Cc3ccccc3)C(=O)c3cccc(F)c3)c(Cl)nc12,-22%,10,-5%,8.9µM*,15%,16
O=C(NCc1ccc2c(c1)OCO2)C1CCC(CNc2c(N3CCCC3)c(=O)c2=O)CC1 (stereo not given),-26%,?,4%,14%,-1%,-1
COc1ccc(-n2ncc3c(=O)n(Cc4c(F)cccc4Cl)cnc32)cc1,.,.,1%,28µM*,.,.
COc1ccc(Cl)cc1NC(=O)C1CCN(S(=O)(=O)c2ccc(F)cc2)CC1,.,.,.,.,.,4
C#C[C@H](N)CCC(=O)O,.,.,.,.,.,2
Cc1ccc(C(=O)NN2C(=O)CSC2=S)cc1,-12%,-84*,3%,1%,-9%,.
CCOc1ccc(CNS(=O)(=O)c2cc3c(cc2C)NC(=O)CO3)cc1,.,.,.,.,-7%[46 µM],.
COc1ccc2c(c1)OCC(Cc1ccc(OC)c(O)c1)C2=O (stereo not given),?,.,-1%,-13%,.,.
O=CN1CC(=O)N(c2ccccc2)c2c([nH]c3ccccc23)C1,22µM*,-11,-3%,?,10%[0.0737 µM],-4
O=C(O)C(S)[C@@H](S)C(=O)O (stereo not given in full),4.5µM*,.,-5%,3.5µM*,.,.
CCCS(=O)(=O)N1CCCC(C(=O)NCCc2ccc(OC)c(OC)c2)C1 (stereo not given),-7%,-92*,-3%,-4%,8%,2
SMILES,HPGD inh,PNC inhibitor,KinaseGlo FLuc,ALDH1A1 block,Lamin A splicing,IMPase cell inh
NS(=O)(=O)c1ccc(NC(=O)COC(=O)c2cnc(Cl)c(Cl)c2)cc1,.,.,.,20µM*,.,.
O=C(c1cccc(F)c1)N1CCC2(CC1)CCN(c1ccncc1)CC2,-13%,.,1%,20%,.,.
CCOc1ccc(NC(=O)N(C)CCc2c(C)nn(C)c2C)cc1,.,.,.,.,16%[46 µM],.
CC(C)n1c(=NC(=O)c2ccco2)c(C#N)cc2c(=O)n3ccccc3cc21,?,-82*,-1%,?,?,-3
CCCCNC(=O)/C=C/c1ccc(OC)c(Br)c1,25µM*,?,4%,-1%,-4%,-3
Cc1cc(C)cc(NS(=O)(=O)c2ccc(NC(=S)NC(=O)c3cccs3)cc2)c1,-14%,?,2%,10µM*,?,.
CCOc1ccccc1CNC(=O)CCCN1C(=O)c2cccnc2Oc2ccc(Cl)cc21,.,.,.,.,1%[46 µM],.
CO[C@H]1COC(=O)CCC[C@H](C)[C@H](OC)COC(=O)C/C=C\[C@@H]1C,.,.,.,6%[13.5 µM],.,.
CCOC(=O)N1CCN(c2c(-c3ccc(C)c(C)c3)c(=O)c2=O)CC1,-15%,-100*,3%,-11%,2%,-4
O=C(NC(Cc1ccccc1)c1nc2ccccc2[nH]1)C1CC(=O)N(c2ccc3c(c2)OCCO3)C1 (stereo not given),-13%,-18,-7%,10µM*,0%,-3
Clc1ccc(/C=C/c2nc3ccccc3[nH]2)c(Cl)c1,?,12,7.1µM*,?,?,-25
COc1ccc(-n2c(CNC(=O)c3ccc(S(=O)(=O)N4CCCC4)cc3)n[nH]c2=S)cc1,-7%,?,-5%,10µM*,5%,7
COC(=O)CSc1nc2c(c(=O)n(C)c(=O)n2C)n1CCC(C)C,14µM*,?,1%,13µM*,-8%,4
C1CCC2(CC1)C1=C(CCCC1)Nc1nnnn12,2%,?,-2%,28µM*,9%,7
CCCCCCOc1ccc(C2C(=O)N(C3CCCCC3)CC(=O)N2CCCC)cc1 (stereo not given),.,.,.,.,-11%[46 µM],.
COCCn1c(=O)c(-c2ccc(Cl)cc2)nc2cnc(OC)nc21,-27%,.,1%,?,.,.
COc1ccc2[nH]c(C)c(CCN(Cc3cccs3)C(=S)Nc3ccc(F)cc3)c2c1,-17%,-27,3%,18µM*,?,6
CC[C@@](N)(C(=O)O)c1ccc(C(=O)O)cc1,0%,.,-4%,7%,.,-4
COc1ccc(C(=O)OCCNC(=O)c2c(Cl)nc3ccccn23)cc1,25µM*,?,4%,0%,1%,1
Cc1nn(-c2ccc(N3CCOCC3)nn2)c(C)c1CCC(=O)NCc1ccc(Cl)cc1,.,.,.,.,-8%[46 µM],.
O=C(Oc1ccccc1/C=C\C(=O)c1cc2ccccc2o1)c1ccccc1,-24%,2,-1%,11µM*,-13%,.
CCCCCCCCCCCCCCCCOCC(CO)OC(C)=O (stereo not given),-7%,.,0%,-1%,.,.
Cc1ccc(CNC(=O)CSc2n[nH]c(N)n2)cc1,1%,-93*,-2%,-5%,16%,4
